How the values were obtained:
Conditions in all cases: concentration: 1 μM, replicates: in singlicate; n = 1
SRPK1 = tested on: SRPK1
SRPK2 = tested on: SRPK2
SRPK3 = tested on: SRPK3
STK16 = tested on: STK16
STK33 = tested on: STK33
STK35 = tested on: STK35
STK36 = tested on: STK36
STK39 = tested on: STK39
SYK = tested on: SYK
SgK110 = tested on: SgK110
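Also: KINOMEscan kinase panel screen.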

Row | Structure (SMILES) | %Inh (SRPK1) [%] | %Inh (SRPK2) [%] | %Inh (SRPK3) [%] | %Inh (STK16) [%] | %Inh (STK33) [%] | %Inh (STK35) [%] | %Inh (STK36) [%] | %Inh (STK39) [%] | %Inh (SYK) [%] | %Inh (SgK110) [%]
1 | Nc1n[nH]c2ncc(-c3ccccc3)cc12 [SB-517081] | 0 | 12 | 12 | 22 | 0 | 0 | 0 | 0 | 8 | 0
2 | Nc1ncnc2c1ncn2-c1cccc(F)c1 [SKF-97560] | 16 | 0 | 0 | 6 | 6 | 0 | 4 | 0 | 25 | 5
3 | CCC(=O)c1c(-c2ccccc2)c2cc(Cl)ccc2c(=O)n1Cc1cc(S(C)(=O)=O)n(CC(F)F)n1 | 0 | 2 | 0 | 0 | 0 | 0 | 0 | 0 | 0 | 31
4 | OCCCNc1nccc(-c2c(-c3cccc(C(F)(F)F)c3)nn3cc(C(F)(F)F)ccc23)n1 [GW630813] | 7 | 2 | 0 | 8 | 0 | 0 | 55 | 0 | 0 | 0
5 | CN1C(=O)C(Nc2cc(Cl)c(O)c(Cl)c2)=C(c2ccc(Cl)cc2)C1=O [SB-404321] | 0 | 0 | 96.2 | 0 | 0 | 0 | 19 | 0 | 0 | 0
6 | COc1cccc(C2=C(N(C)c3ccccc3)C(=O)NC2=O)c1 [SB-334865] | 0 | 7 | 0 | 22 | 0 | 0 | 0 | 7 | 9 | 0
7 | Cc1nc(N(C)[C@H]2CN(C(=O)CC#N)CC[C@H]2C)c2cc[nH]c2n1 | 26 | 0 | 1 | 0 | 0 | 0 | 0 | 0 | 0 | 0
8 | O=C(Nc1n[nH]c2nc(-c3ccccc3)c(Br)cc12)C1CC1 [SB-708998] | 36 | 0 | 17 | 0 | 14 | 0 | 38 | 4 | 13 | 13
9 | Cc1cc(Nc2nc(-c3cccc(C)n3)nc3ccccc23)ccn1 [GW872411] | 0 | 0 | 13 | 0 | 0 | 3 | 0 | 0 | 0 | 0
10 | Cn1c(=O)c(F)c(Nc2ccc(I)cc2F)c2c(=O)n(OC[C@H](O)CO)cnc21 | 15 | 13 | 7 | 14 | 0 | 0 | 9 | 32 | 20 | 0
11 | Nc1nccc2scc(-c3ccc4c(c3)CCN4C(=O)Cc3ccccc3)c12 [GSK2576924] | 28 | 0 | 0 | 4 | 0 | 0 | 0 | 11 | 16 | 0
12 | Nc1nc(N)c2nc(-c3ccccc3)[nH]c2n1 [SKF-12778] | 37 | 0 | 22 | 1 | 19 | 5 | 0 | 11 | 43 | 0
13 | Cl.c1ccc(Cn2cnc3cc(Nc4ncnc5ccccc45)ccc32)cc1 [GW272142] | 19 | 0 | 0 | 28 | 0 | 0 | 0 | 7 | 11 | 0
14 | Cc1ccc(Oc2ccc(Nc3ncnc4cc[nH]c34)cc2C)cn1 | 0 | 0 | 0 | 27 | 0 | 0 | 13 | 15 | 11 | 0
15 | Cc1ccc(-c2ccc3c(ccc4sc5c(c43)NC[C@@H](C)N=C5N(C)C)n2)cn1 | 0 | 6 | 25 | 0 | 0 | 0 | 0 | 0 | 0 | 14
16 | COc1cc2ncn(-c3cc(OCc4ccc(S(C)(=O)=O)cc4)c(C(N)=O)s3)c2cc1OC [GW869979] | 25 | 0 | 13 | 2 | 27 | 0 | 0 | 0 | 0 | 0
17 | CCc1ccc(-c2ccc3c(c2)-c2nn(C)cc2S(=O)(=O)N3C)cc1 | 0 | 0 | 0 | 0 | 2 | 0 | 0 | 0 | 27 | 12
18 | CN1C(=O)C(Nc2ccccc2)=C(c2ccccc2)C1=O [SB-300079] | 0 | 0 | 0 | 0 | 9 | 0 | 0 | 0 | 3 | 0

Row | Structure (SMILES) | %Inh (SRPK1) [%] | %Inh (SRPK2) [%] | %Inh (SRPK3) [%] | %Inh (STK16) [%] | %Inh (STK33) [%] | %Inh (STK35) [%] | %Inh (STK36) [%] | %Inh (STK39) [%] | %Inh (SYK) [%] | %Inh (SgK110) [%]
19 | CCC(=O)c1c(-c2ccccc2)c2cc(Cl)ccc2c(=O)n1Cc1cc(S(C)(=O)=O)n(CCC(C)(C)O)n1 | 3 | 53 | 11 | 1 | 8 | 15 | 11 | 0 | 25 | 9
20 | COc1cc(Nc2ccnc3ccc(C(F)(F)F)cc23)cc(OC)c1OC [GW577382] | 0 | 0 | 0 | 0 | 15 | 0 | 0 | 16 | 37 | 0
21 | CC(C)(C)c1ccc(C(=O)Nc2cn3cc(-c4ccccc4)ccc3n2)cc1 | 0 | 3 | 0 | 0 | 3 | 47 | 8 | 0 | 0 | 0
22 | O=C(NCc1cccs1)c1cc(C(=O)c2c(Cl)cccc2Cl)c[nH]1 [GW823670] | 0 | 0 | 0 | 0 | 0 | 0 | 10 | 0 | 6 | 14
23 | COc1ccc(-n2cnc3c(N)ncnc32)cc1 [SKF-97236] | 28 | 0 | 15 | 38 | 20 | 0 | 0 | 0 | 18 | 0
24 | Cc1ccccc1COc1cc(-n2cnc3cc(Cl)ccc32)sc1C(N)=O [GW813349] | 10 | 34 | 10 | 0 | 30 | 0 | 30 | 0 | 9 | 0
25 | Cc1cccc(-c2nc(Nc3ccc4c(cnn4C)c3)c3ccccc3n2)n1 [GW876731] | 0 | 0 | 0 | 5 | 0 | 0 | 2 | 33 | 24 | 6
26 | COc1ccc(Nc2nccc(N3CCC(NS(=O)(=O)c4ccc(NC(C)=O)cc4)C3)n2)cc1 (centres unmarked) [GSK1379729] | 35 | 0 | 63 | 19 | 10 | 14 | 3 | 2 | 35 | 4
27 | COc1cc2nccc(Nc3cccc(Oc4ccccc4)c3)c2cc1OC.Cl [GW284543] | 65 | 0 | 0 | 0 | 0 | 0 | 0 | 1 | 37 | 0
28 | Cc1c(Cn2c(C)nn3c(=O)cc(N4CCO[C@H](C)C4)nc23)cccc1C(F)(F)F [GSK2373690] | 0 | 0 | 0 | 6 | 0 | 2 | 0 | 32 | 25 | 2
29 | CCS(=O)c1ccc(-c2coc3ccc(-c4nnc(C)o4)cc23)cc1 (centres unmarked) | 0 | 0 | 5 | 22 | 0 | 0 | 2 | 28 | 13 | 5
30 | CCC(=O)c1c(-c2ccccc2)c2cc(Cl)ccc2c(=O)n1Cc1cc(S(C)(=O)=O)n(CC(N)=O)n1 | 0 | 0 | 0 | 16 | 17 | 0 | 0 | 0 | 9 | 0
31 | COc1cc2ncn(-c3cc(OCc4ccncc4Br)c(C(N)=O)s3)c2cc1OC [GW854278] | 44 | 0 | 28 | 14 | 6 | 0 | 1 | 0 | 20 | 0
32 | O=C(Nc1n[nH]c2nc(-c3ccccc3)c(Cl)cc12)C1CC1 [SB-734909] | 0 | 27 | 15 | 1 | 0 | 32 | 6 | 0 | 0 | 23
33 | CCC(=O)c1c(-c2ccccc2)c2cc(Cl)ccc2c(=O)n1Cc1cc(C(=O)NC2CC2)n(C)n1 | 0 | 19 | 0 | 6 | 0 | 51 | 0 | 13 | 0 | 11
34 | Cc1cccc(-c2cc(-c3c[nH]nc3-c3ccccn3)ccn2)c1 [GW679395] | 3 | 0 | 0 | 21 | 0 | 0 | 64 | 30 | 16 | 64
35 | COc1cc2ncn(-c3cc(OCCCc4ccccc4)c(C(N)=O)s3)c2cc1OC [GSK205189] | 27 | 0 | 7 | 13 | 0 | 15 | 0 | 0 | 21 | 0

Source: publication PMC5540273 (PLoS ONE, 2017)
